Experiment [1] concerns Wnt5a (protein binding on small-molecule microarray). Nature of the experiment: Wnt5a binders on small-molecule microarray, primary screen, biophysical, 635/667 nm fluorescence (AID 1142).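 Also: fluorescence read at 667 nm with signal to noise per printed feature.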 As to conditions: 635 nm fluorescence, higher = more signal.
The nature of experiment [2]: cell viability in Huh7 cells, primary screen, cytotoxicity control for HCV replication inhibitor project, CellTiter-Glo luminescence, basal, 48 h (AID 1143).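 Also: Huh7 hepatoma cells carrying a hepatitis C replication reporter with no stimulus; test concentration not given here.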 As to conditions: Huh7 HCV replicon, higher = more signal, called active from +8 up or from −8 down. For orientation: Cellular ATP, detected with luciferase, serves as a proxy for viable cell number.
Experiment [3] is described as follows: P. aeruginosa biofilm formation inhibitors, primary screen, PAO1 strain, BacTiter-Glo luminescence, LB-PBS (AID 1144). Conditions: 12 h, higher = more signal.
Experiment [4] in a line: CREB reporter modulators without forskolin, primary screen, cell-based, PC12, CRE-LacZ reporter, unstimulated (AID 1145). Conditions: no forskolin, luminescence, 4.5 h, higher = more signal, called active from +8 up or from −8 down.
The nature of experiment [5]: CREB reporter modulators under forskolin, primary screen, cell-based, PC12, CRE-LacZ reporter, forskolin-stimulated (AID 1146).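 Also: PC12 cells with 6xCRE LacZ reporter stimulated by forskolin 10 µM; beta-galactosidase reporter signal reflecting CREB driven transcription.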 As to conditions: luminescence, 4.5 h, higher = more signal, called active from +8 up or from −8 down.
In experiment [6] the target is Streptavidin (Streptomyces avidinii) (UniProt P22629). Nature of the experiment: streptavidin binders on small-molecule microarray, primary screen, artefact control for SMM compound annotation, biophysical, 635/667 nm fluorescence (AID 1147).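 Also: signal reflects streptavidin binding to arrayed compounds as a control protein.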 Conditions: streptavidin binding, higher = more signal.
The nature of experiment [7]: small-molecule binders of probe aInhba, primary screen, biochemical, small-molecule microarray, 635/667 nm fluorescence (AID 1148).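 Also: score merges 667nm spot fluorescence with signal-to-noise for antibody binding to printed compounds.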 As to conditions: higher = more signal.
Experiment [8] has as its target Torsin-1A (Homo sapiens) (UniProt O14656). As to the kind of experiment: torsin A binders from cell lysate, primary screen, small-molecule microarray, wild-type, 635/667 nm (AID 1149). Conditions: COS7 hTOR1A-WT lysate, 635 nm fluorescence, higher = more signal.
The target is the same in experiment [9]. Nature of the experiment: small-molecule binders of mutant TOR1A in lysate, primary screen, cell lysate, small-molecule microarray, COS7 lysate, 635/667 nm fluorescence (AID 1150).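 Also: score pools 667 nm emission and signal to noise measuring lysate protein binding.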 As to conditions: COS7 hTOR1A mutant lysate, 635 nm fluorescence, higher = more signal.
For experiment [10], the system named is Sonic hedgehog protein (Shh). As to the kind of experiment: small-molecule binders of Shh protein, primary screen, biochemical, small-molecule microarray, 635/667 nm fluorescence (AID 1151).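 Also: Shh protein binding to compounds spotted on small-molecule microarray slides; score combines spot fluorescence intensity with signal-to-noise across triplicate slides.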 Conditions: small-molecule microarray binding, 635 nm fluorescence; higher = more signal.
The nature of experiment [11]: E. coli DRC41 culture turbidity changes, primary screen, E. coli filamentation inducer project, strain DRC41, OD650, 48 h (AID 1152).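 Also: E. coli MC1000 strain DRC41 lacking acrAB efflux pump and sulA.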 Conditions: E. coli DRC41 (acrAB sulA), higher = more signal, called active from +8 up or from −8 down.
Experiment [12] in a line: small-molecule binders of probe aLefty1, primary screen, biochemical, small-molecule microarray, 635/667 nm fluorescence (AID 1153).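 Also: score merges spot fluorescence with signal-to-noise ratio from the scanned slide images.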 As to conditions: higher = more signal.
Experiment [13] is described as follows: PSAC antagonists in infected red cells, primary screen, cell-based, P. falciparum Indochina, OD700, 1 h (AID 1154). As to conditions: P. falciparum Indochina infected RBC osmotic lysis, higher = more signal, called active from +8 up or from −8 down.
The nature of experiment [14]: PSAC antagonists in infected red cells, primary screen, cell-based, P. falciparum Indochina, OD700, 2 h (AID 1155).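 Also: lysis reports solute entry through the parasite surface anion channel PSAC; channel blockers reduce lysis of infected cells.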 Conditions: P. falciparum Indochina infected erythrocytes, osmotic lysis OD700; higher = more signal, called active from +8 up or from −8 down.
A short description of experiment [15]: osmotic lysis modulators in infected erythrocytes, primary screen, PSAC antagonist project, cell-based, P. falciparum Indochina, OD700, 3 h (AID 1156). As to conditions: higher = more signal, called active from +8 up or from −8 down.
A short description of experiment [16]: PSAC antagonists in infected red cells, primary screen, cell-based, P. falciparum Indochina, OD700, 18 h (AID 1157). Conditions: P. falciparum Indochina infected erythrocytes, osmotic lysis OD700, 18 h; higher = more signal, called active from +8 up or from −8 down.
A short description of experiment [17]: modulators of S6 phosphorylation in cells, primary screen, cell-based, A549, cytoblot, luminescence, serum-stimulated (AID 1158).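 Also: serum-stimulated A549 lung adenocarcinoma cells; signal is phosphorylated S6 detected by cytoblot immunostaining with HRP secondary.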 As to conditions: A549 phospho-S6 cytoblot, 5 h, higher = more signal.
The target in experiment [18] is NADPH oxidase 2 (Homo sapiens) (UniProt P04839). Nature of the experiment: NOX2-dependent H2O2 signal modulators, primary screen, NOX inhibitor project, cell-based, HEK293-NOX2, PMA-stimulated, Amplex Red fluorescence (AID 1159). Also: test concentration not given here. Conditions: 45 min, higher = more signal, called active from +8 up or from −8 down.
Experiment [19] concerns the target NADPH oxidase 4 (Homo sapiens) (UniProt Q9NPH5). Nature of the experiment: NOX4-dependent H2O2 signal modulators, primary screen, NOX inhibitor project, cell-based, HEK293-NOX4, tetracycline-induced, Amplex Red fluorescence (AID 1160). Conditions: 45 min, higher = more signal, called active from +8 up or from −8 down.
Experiment [20] has as its target NADPH oxidase 5 (Homo sapiens) (UniProt Q96PH1). As to the kind of experiment: NOX5-dependent H2O2 signal modulators, primary screen, NOX inhibitor project, cell-based, HEK293-NOX5, Amplex Red fluorescence (AID 1161). As to conditions: HEK293-NOX5, ionomycin, 45 min, higher = more signal.

Activity calls are given as the source filed them. Unless noted, no rule for the calls is given here.

Chain of Torsin-1A (Homo sapiens) (O14656 whole entry, looked up): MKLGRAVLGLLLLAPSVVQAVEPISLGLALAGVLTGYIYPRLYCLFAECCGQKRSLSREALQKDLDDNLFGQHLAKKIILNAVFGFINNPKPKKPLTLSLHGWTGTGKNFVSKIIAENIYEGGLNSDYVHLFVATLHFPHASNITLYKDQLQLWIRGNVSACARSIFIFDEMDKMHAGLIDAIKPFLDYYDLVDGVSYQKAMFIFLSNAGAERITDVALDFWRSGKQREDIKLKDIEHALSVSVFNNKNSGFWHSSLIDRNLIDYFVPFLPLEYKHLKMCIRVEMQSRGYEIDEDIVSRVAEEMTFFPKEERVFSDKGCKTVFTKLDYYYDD
Chain of NADPH oxidase 2 (Homo sapiens) (P04839 whole entry, looked up): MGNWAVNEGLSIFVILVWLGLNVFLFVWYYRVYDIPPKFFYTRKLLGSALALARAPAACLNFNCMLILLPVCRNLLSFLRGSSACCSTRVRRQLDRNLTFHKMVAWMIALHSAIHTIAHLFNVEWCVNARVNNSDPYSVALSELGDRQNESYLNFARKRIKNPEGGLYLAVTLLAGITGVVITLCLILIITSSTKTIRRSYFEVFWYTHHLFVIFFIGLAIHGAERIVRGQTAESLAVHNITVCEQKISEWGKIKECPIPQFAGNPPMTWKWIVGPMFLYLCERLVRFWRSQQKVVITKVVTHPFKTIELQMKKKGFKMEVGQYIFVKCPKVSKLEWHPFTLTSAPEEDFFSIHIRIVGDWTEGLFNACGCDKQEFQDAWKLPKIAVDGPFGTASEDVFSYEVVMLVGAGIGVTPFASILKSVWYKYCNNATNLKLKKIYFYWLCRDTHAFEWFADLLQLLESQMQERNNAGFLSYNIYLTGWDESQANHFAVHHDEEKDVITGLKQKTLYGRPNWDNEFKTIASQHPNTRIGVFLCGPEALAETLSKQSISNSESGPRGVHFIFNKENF
Chain of NADPH oxidase 4 (Homo sapiens) (Q9NPH5 whole entry, looked up): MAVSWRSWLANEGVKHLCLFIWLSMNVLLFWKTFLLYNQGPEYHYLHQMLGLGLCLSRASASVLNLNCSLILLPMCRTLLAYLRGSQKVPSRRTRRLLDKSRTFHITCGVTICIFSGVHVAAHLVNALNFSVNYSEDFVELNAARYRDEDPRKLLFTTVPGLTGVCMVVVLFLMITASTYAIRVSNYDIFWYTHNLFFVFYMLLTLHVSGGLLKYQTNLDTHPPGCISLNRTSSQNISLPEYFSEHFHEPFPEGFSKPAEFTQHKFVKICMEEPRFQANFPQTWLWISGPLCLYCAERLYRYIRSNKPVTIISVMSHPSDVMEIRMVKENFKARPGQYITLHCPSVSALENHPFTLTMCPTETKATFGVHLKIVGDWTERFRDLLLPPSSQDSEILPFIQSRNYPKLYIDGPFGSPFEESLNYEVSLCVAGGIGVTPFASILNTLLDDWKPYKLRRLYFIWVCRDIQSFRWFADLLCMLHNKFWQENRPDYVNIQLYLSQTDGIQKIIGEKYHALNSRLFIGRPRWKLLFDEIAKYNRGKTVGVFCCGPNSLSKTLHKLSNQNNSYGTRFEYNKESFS
Chain of Streptavidin (Streptomyces avidinii) (P22629 whole entry, looked up): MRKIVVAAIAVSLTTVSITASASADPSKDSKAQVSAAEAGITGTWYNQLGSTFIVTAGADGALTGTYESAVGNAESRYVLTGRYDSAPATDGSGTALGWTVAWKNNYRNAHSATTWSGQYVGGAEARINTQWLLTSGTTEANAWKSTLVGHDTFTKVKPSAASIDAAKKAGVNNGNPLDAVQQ
Chain of NADPH oxidase 5 (Homo sapiens) (Q96PH1 whole entry, looked up): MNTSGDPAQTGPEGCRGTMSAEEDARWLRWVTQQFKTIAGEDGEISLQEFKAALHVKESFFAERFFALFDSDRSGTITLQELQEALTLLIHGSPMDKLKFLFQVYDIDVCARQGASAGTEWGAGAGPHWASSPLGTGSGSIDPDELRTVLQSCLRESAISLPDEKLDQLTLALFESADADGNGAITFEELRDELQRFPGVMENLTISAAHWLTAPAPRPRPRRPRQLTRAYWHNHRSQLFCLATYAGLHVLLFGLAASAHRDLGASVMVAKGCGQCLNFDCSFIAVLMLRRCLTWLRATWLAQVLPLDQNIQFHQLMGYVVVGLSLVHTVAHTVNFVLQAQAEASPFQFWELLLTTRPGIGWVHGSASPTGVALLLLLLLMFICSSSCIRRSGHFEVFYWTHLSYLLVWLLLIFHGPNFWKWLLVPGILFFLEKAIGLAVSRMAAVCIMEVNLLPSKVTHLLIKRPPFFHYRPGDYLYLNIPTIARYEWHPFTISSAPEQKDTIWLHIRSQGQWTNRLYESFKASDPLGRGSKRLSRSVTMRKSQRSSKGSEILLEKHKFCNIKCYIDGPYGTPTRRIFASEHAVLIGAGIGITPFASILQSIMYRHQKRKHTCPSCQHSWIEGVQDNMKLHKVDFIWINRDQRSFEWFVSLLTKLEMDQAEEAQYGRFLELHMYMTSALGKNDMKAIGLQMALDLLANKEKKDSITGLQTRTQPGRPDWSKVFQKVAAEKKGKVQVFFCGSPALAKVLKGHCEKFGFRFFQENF

For the compound `NC(=O)N1C(=O)C2C(C1=O)C1C=C(CCCO)C2C(C2CC2)N1Cc1sc2ccccc2c1Cl` (stereo not given), the composite z-score in experiment [1] is 0.588; in experiment [6] it was 0.526; in experiment [7], -0.0371; with Torsin-1A (Homo sapiens) [8], 0.842; with Torsin-1A (Homo sapiens) [9] it was 0.82; in [10] it was 0.726. For the same compound, the composite z-score in experiment [12] stood at 0.105. The z-score in experiment [2] was -0.205 (inactive); in experiment [3], 0.0825 (inactive); in [4], 0.261 (inactive); in experiment [5], -0.654 (inactive); in experiment [11], 0.4 (inactive); in experiment [13] it was 13.4 (active). The z-score in experiment [14] is 2.12 (inactive); in experiment [15], 0.394 (inactive); in experiment [16], 1.07 (inactive); in [17] it was 0.125; in experiment [18], 2.74 (inactive); in experiment [19], 0.923 (inactive). The compound also came in with a z-score in experiment [20] of -0.549.
In the case of `C=CCNC(=O)[C@H]1[C@@H]2C(=O)O[C@@H](c3ccccc3)[C@@H](c3ccccc3)N2[C@@H](c2ccccc2OCCO)[C@]12C(=O)N(C(=O)OCCOC)c1ccc(C#Cc3ccc(OC)cc3)cc12`, the composite z-score in experiment [1] is 0.571; in experiment [6] it was 0.12; in [7], -0.149; with Torsin-1A (Homo sapiens) [8], 0.292; in the experiment with Torsin-1A (Homo sapiens) [9], 0.51; in [10], 0.168. Besides, the composite z-score in experiment [12] stood at 0.0114. Further, the z-score in experiment [2] was -2.77 (inactive); in experiment [3] it was -0.394 (inactive); in experiment [4] it was 1.12 (inactive); in experiment [5] it was -0.261 (inactive); in [11], 0.296 (inactive); in experiment [13] it was 2.46 (inactive). For the same compound, the z-score in experiment [14] was 1.98 (inactive); in [15] it was 0.0435 (inactive); in [16], 1.25 (inactive); in experiment [17], 0.638; in experiment [18] it was 1.74 (inactive); in experiment [19] it was 0.404 (inactive). In experiment [20], this compound gave a z-score of 0.673.
For the compound `COC(=O)[C@H](Cc1ccccc1)N1CC2=CCCC=C[C@@H]2[C@H]1[C@H](O)Cc1ccccc1`, the composite z-score in [1] is -0.0279; in experiment [6] it was 0.916; in [7], -0.0332; with Torsin-1A (Homo sapiens) [8] it was -0.214; with Torsin-1A (Homo sapiens) [9] it was -0.371; in experiment [10], 0.848. The same compound yielded a composite z-score in experiment [12] of 0.315. The z-score is -1.02 (inactive) in experiment [2]; 1.09 (inactive) in experiment [3]; 2.4 (inactive) in experiment [4]; 1.07 (inactive) in experiment [5]; -0.53 (inactive) in [11]; 1.31 (inactive) in experiment [13]. The z-score in experiment [14] is 0.492 (inactive); in experiment [15] it was 0.429 (inactive); in experiment [16], 0.256 (inactive); in experiment [17] it was -0.232; in experiment [18], -0.286 (inactive); in [19], -0.477 (inactive). In experiment [20], the z-score was -0.647.
Regarding `COCCCNC(=O)[C@@]1(CCS(=O)(=O)c2ccccc2)COC(c2ccc(OCCCO)cc2)=N1`, the composite z-score in experiment [1] was 0.612; in [6] it was 2.53; in experiment [7] it was 0.271; with Torsin-1A (Homo sapiens) [8], 1.29; with Torsin-1A (Homo sapiens) [9], 1.49; in experiment [10], -0.334. In [12], this compound yielded a composite z-score of 0.87. Also, the z-score in [2] is -0.0036 (inactive); in experiment [3] it was 0.86 (inactive); in experiment [4], 0.918 (inactive); in experiment [5] it was -0.387 (inactive); in experiment [11] it was 1.08 (inactive); in [13], 29.2 (active). Moreover, the z-score is 24.6 (active) in [14]; 0.764 (inactive) in experiment [15]; 4.31 (inactive) in [16]; -0.131 in [17]; -0.556 (inactive) in experiment [18]; 0.25 (inactive) in experiment [19]. The same compound came in with a z-score in experiment [20] of 0.0637.
On to `O=C1C=C(c2ccccc2)C(=O)C2=C1CC([C@H]1Oc3ccccc3S(=O)(=O)N3CCC[C@@H]13)=CC2`, for which the composite z-score in experiment [1] was -0.0842; in [6] it was 0.429; in [7], -0.235; with Torsin-1A (Homo sapiens) [8], -0.295; in the experiment with Torsin-1A (Homo sapiens) [9], -0.495; in experiment [10], -0.0231. The same compound gave a composite z-score in [12] of -0.101. Besides, the z-score in [2] is -6.3 (inactive); in [3], 0.497 (inactive); in experiment [4], 4.67 (inactive); in [5], 20.1 (active); in experiment [11], -0.0139 (inactive); in experiment [13], 2.36 (inactive). Also, the z-score is 0.445 (inactive) in experiment [14]; -0.299 (inactive) in experiment [15]; 0.0841 (inactive) in experiment [16]; -0.154 in experiment [17]; -0.368 (inactive) in experiment [18]; -3.24 (inactive) in experiment [19]. The z-score in [20] was -2.66.

These data come from PubChem BioAssay.
